Inconclusive results are not listed. The source made the active and inactive calls. Unless noted, calls follow the shape of the dose curve; as a rule, active = well fitted curve in the direction sought with a large enough effect in the repeat runs; inconclusive = weak or mixed curves; inactive = no such curve, though single readings can be large; an effect the other way counts as inactive or inconclusive.
Legend:
[1] = qHTS assay for small molecule agonists of the p53 signaling pathway (AID 651631; calls by dose curve; also: nearly all actives have a fitted effect of over 15% in size)
Outline: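 HCT-116 cells carrying a stable p53 response element–beta-lactamase reporter were plated, rested 5 h at 37 °C, then exposed to compound in DMSO for 16 h at 37 °C; reporter activity was read as FRET substrate fluorescence after 2 h at room temperature.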

[2] = qHTS assay for small molecules that induce genotoxicity in human embryonic kidney cells expressing luciferase-tagged ATAD5 (AID 651632); also: nearly all actives have a fitted effect of over 15% in size
Outline: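 Increased luciferase signal from ATAD5-tagged reporter cells indicates DNA-damage-driven ATAD5 induction. HEK293T cells are treated for 16 hr at 37C before detection with Amplite.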

[3] = qHTS assay for small molecule agonists of the p53 signaling pathway - cell viability (AID 651633; calls by dose curve; also: series mostly up to about 83 µM; nearly all actives have a fitted effect of over 30% in size)
Outline: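 p53RE-bla cells were treated with compound for 16 hours at 37 C. Cytotoxicity was then measured as CellTiter-Glo luminescence after 30 min at room temperature.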

[4] = qHTS assay for small molecules that induce genotoxicity in human embryonic kidney cells expressing luciferase-tagged ATAD5 - cell viability (AID 651634; calls by dose curve; also: nearly all actives have a fitted effect of over 25% in size)
Outline: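 Cytotoxicity counterscreen in HEK293T cells bearing an ATAD5-luciferase reporter: live-cell protease activity measured by CellTiter-Fluor fluorescence after 15.5 hr compound exposure.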

[5] = qHTS assay for small molecule disruptors of the mitochondrial membrane potential - cell viability (AID 720634; calls by dose curve;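 also: human HepG2 liver cancer cells; series mostly up to about 83 µM; nearly all actives have a fitted effect of over 20% in size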)
Outline: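 After overnight attachment at 37 C, HepG2 cells received compound or DMSO vehicle for 1 hr. Viability is then taken from ATP-driven luminescence following a 30 min room-temperature CellTiter-Glo step.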

[6] = qHTS assay for small molecule disruptors of the mitochondrial membrane potential (AID 720635)
Outline: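 HepG2 cells exposed to compound 1 hr at 37C, then Mito-MPS dye 30 min. Ratio read of aggregate (540/590 nm) versus monomer (490/535 nm) fluorescence.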

[7] = qHTS assay to test for compound auto fluorescence at 590 nm (red) in HepG2 cells (AID 720674)
Outline: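 HepG2 cells, 2,000 per well in MEM with 10% FBS, attached overnight at 37 C, then got 23 nL compound or DMSO. After 1 hr at 37 C, 5% CO2, red fluorescence was read at 540/590 nm against Rose Bengal sodium as reference.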

[8] = qHTS assay to test for compound auto fluorescence at 535 nm (green) in HepG2 cells (AID 720675)
[9] = qHTS assay to test for compound auto fluorescence at 460 nm (blue) in HEK293 cells (AID 720678)
Outline: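 Blue-channel (Ex/Em 405/460 nm) intensity measured in HEK293 cultures after overnight compound exposure at 37C; signal expressed relative to triamterene. Cells plated 2,000 per well in 10% dialyzed FBS medium and allowed 4-5 hr to attach.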

[10] = qHTS assay to test for compound auto fluorescence at 590 nm (red) in HEK293 cells (AID 720679)
Outline: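 Red-channel autofluorescence (Ex/Em 540/590 nm; Rose Bengal sodium reference) was measured after overnight 37C, 5% CO2 exposure of attached HEK293 cells, 2,000 per well in medium with 10% dialyzed FBS.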

[11] = qHTS assay to test for compound auto fluorescence at 535 nm (green) in HEK293 cells (AID 720680)
[12] = qHTS assay to test for compound auto fluorescence at 460 nm (blue) in HEK293 cell free culture (AID 720681)
Outline: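 Compounds were added to cell-free DMEM with 10% FBS and fluorescence read directly. The blue channel used 405 nm excitation and 460 nm emission, with triamterene as the reference fluorophore.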

[13] = qHTS assay to test for compound auto fluorescence at 535 nm (green) in HEK293 cell free culture (AID 720682)
Outline: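 Read-out: 485/535 nm fluorescence intensity, calibrated against fluorescein. Medium only (DMEM + 10% FBS, no cells); test compound or DMSO vehicle added by pintool before plate reading.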

[14] = qHTS assay to test for compound auto fluorescence at 590 nm (red) in HEK293 cell free culture (AID 720683)
Outline: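 Cell-free wells of DMEM with 10% FBS received compound, and intrinsic fluorescence was read at excitation/emission 540/590 nm. Values expressed as equivalence to Rose Bengal sodium.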

[15] = qHTS assay to test for compound auto fluorescence at 590 nm (red) in HepG2 cell free culture (AID 720684)
Outline: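 Compound was pinned into wells holding MEM with 10% FBS and no cells, and red fluorescence was read at Ex/Em 540/590 nm. Signal is expressed as auto fluorescence equivalency relative to Rose Bengal sodium.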

[16] = qHTS assay to test for compound auto fluorescence at 460 nm (blue) in HepG2 cell free culture (AID 720685)
Outline: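 Compound (23 nL) or DMSO pinned into cell-free MEM with 10% FBS; blue fluorescence read at 405/460 nm excitation/emission, expressed as auto-fluorescence equivalency to triamterene.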

[17] = qHTS assay to test for compound auto fluorescence at 535 nm (green) in HepG2 cell free culture (AID 720686)
[18] = qHTS assay to test for compound auto fluorescence at 460 nm (blue) in HepG2 cells (AID 720687)
Outline: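 HepG2 cells in MEM with 10% FBS, attached overnight at 37 C, were exposed to compound or DMSO for 1 hr at 37 C, 5% CO2. Blue fluorescence was read at 405/460 nm, with triamterene as reference fluorophore.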

[19] = target: Glucocorticoid receptor (Homo sapiens) (UniProt P04150); experiment: qHTS assay to identify small molecule agonists of the glucocorticoid receptor (GR) signaling pathway (AID 720691; active = well fitted activation curve with a large enough effect in the signal ratio in the repeat runs, not every such curve was filed as active; the % refers to the signal ratio)
Sequence of Glucocorticoid receptor (Homo sapiens) (P04150 whole entry, looked up): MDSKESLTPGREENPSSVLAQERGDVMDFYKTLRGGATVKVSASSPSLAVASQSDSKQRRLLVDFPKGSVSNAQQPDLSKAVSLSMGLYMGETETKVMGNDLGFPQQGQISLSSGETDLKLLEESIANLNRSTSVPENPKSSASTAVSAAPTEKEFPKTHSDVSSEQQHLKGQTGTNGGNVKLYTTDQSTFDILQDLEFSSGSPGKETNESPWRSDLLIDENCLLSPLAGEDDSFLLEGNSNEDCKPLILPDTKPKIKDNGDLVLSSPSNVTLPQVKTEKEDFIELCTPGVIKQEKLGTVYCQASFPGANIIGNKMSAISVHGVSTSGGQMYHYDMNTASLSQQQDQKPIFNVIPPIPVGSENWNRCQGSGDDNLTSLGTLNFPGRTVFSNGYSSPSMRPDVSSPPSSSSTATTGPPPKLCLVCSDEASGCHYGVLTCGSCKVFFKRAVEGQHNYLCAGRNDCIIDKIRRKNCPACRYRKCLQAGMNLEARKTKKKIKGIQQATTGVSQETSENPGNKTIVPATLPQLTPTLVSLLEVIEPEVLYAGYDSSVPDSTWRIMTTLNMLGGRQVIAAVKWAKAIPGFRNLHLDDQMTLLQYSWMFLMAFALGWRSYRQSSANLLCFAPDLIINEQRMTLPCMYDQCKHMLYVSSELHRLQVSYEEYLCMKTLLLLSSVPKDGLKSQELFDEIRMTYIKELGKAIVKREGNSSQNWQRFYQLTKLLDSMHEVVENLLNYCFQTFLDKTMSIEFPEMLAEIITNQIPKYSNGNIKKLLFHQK
Outline: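 Agonist mode in a HeLa line carrying a GRE-controlled beta-lactamase reporter. Compounds act for 18 h at 37 C before a 2 h room-temperature FRET substrate step and fluorescence reading.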

[20] = target: Glucocorticoid receptor (Homo sapiens) (UniProt P04150); experiment: qHTS assay to identify small molecule antagonists of the glucocorticoid receptor (GR) signaling pathway (AID 720692; active = well fitted inhibition curve with a large enough effect in the signal ratio in the repeat runs, not every such curve was filed as active; the % refers to the signal ratio)
Outline: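 Cells plated, rested 4 h at 37 C/5% CO2; compounds in DMSO pin-transferred; dexamethasone added to 5 nM final; 18 h at 37 C; B/G FRET substrate added, 2 h room temperature; fluorescence measured.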
% is scaled to controls: 0 for no effect and ±100 for the full control effect.

CC(C)Cc1ccc(CC(=O)O)cc1
inactive: Potency [1] | Potency [2] | Potency [3] | Potency [4] | outcome [5] | Potency [6] | outcome [7] | outcome [8] | Potency [9] | outcome [10] | outcome [11] | Potency [12] | outcome [13] | outcome [14] | outcome [15] | Potency [16] | outcome [17] | Potency [18] | Potency [19] | Potency [20]

CCCC(=O)OC(=O)CCC
inactive: Potency [1] | Potency [2] | Potency [3] | Potency [4] | outcome [5] | Potency [6] | outcome [7] | outcome [8] | Potency [9] | outcome [10] | outcome [11] | Potency [12] | outcome [13] | outcome [14] | outcome [15] | Potency [16] | outcome [17] | Potency [18]

Nc1ccc(S(=O)(=O)NCc2ccccc2)cc1
inactive: Potency [1] | Potency [2] | Potency [3] | Potency [4] | outcome [5] | Potency [6] | outcome [7] | outcome [8] | Potency [9] | outcome [10] | outcome [11] | Potency [12] | outcome [13] | outcome [14] | outcome [15] | Potency [16] | outcome [17] | Potency [18] | Potency [19] | Potency [20]

CC(=O)N[C@@H](Cc1ccc(O)cc1)C(=O)O
inactive: Potency [1] | Potency [2] | Potency [3] | Potency [4] | outcome [5] | Potency [6] | outcome [7] | outcome [8] | Potency [9] | outcome [10] | outcome [11] | Potency [12] | outcome [13] | outcome [14] | Potency [16] | outcome [17] | Potency [18] | Potency [19] | Potency [20]

CCO[Si](C)(CCCOCC1CO1)OCC (stereo not given)
inactive: Potency [1] | Potency [2] | Potency [3] | Potency [4] | outcome [5] | Potency [6] | outcome [7] | outcome [8] | Potency [9] | outcome [10] | outcome [11] | Potency [12] | outcome [13] | outcome [14] | outcome [15] | Potency [16] | outcome [17] | Potency [18] | Potency [19] | Potency [20]

c1ccc2sc(SSc3nc4ccccc4s3)nc2c1
inactive: Potency [1] | Potency [2] | Potency [3] | Potency [4] | outcome [5] | Potency [6] | outcome [7] | outcome [8] | Potency [9] | outcome [10] | outcome [11] | Potency [12] | outcome [13] | outcome [14] | outcome [15] | Potency [16] | outcome [17] | Potency [18] | Potency [19] | Potency [20]

CC(C)C(=O)OCCOc1ccccc1
inactive: Potency [1] | Potency [2] | Potency [3] | Potency [4] | outcome [5] | Potency [6] | outcome [7] | outcome [8] | Potency [9] | outcome [10] | outcome [11] | Potency [12] | outcome [13] | outcome [14] | outcome [15] | Potency [16] | outcome [17] | Potency [18] | Potency [19] | Potency [20]

CC(C)(C(=O)c1cccnc1)c1cccnc1
inactive: Potency [1] | Potency [2] | Potency [3] | Potency [4] | outcome [5] | Potency [6] | fluorescence, relative to Rose Bengal [7] -0.433% [at 18.6 µM] | fluorescence, % of fluorescein control [8] -0.0177% [at 18.6 µM] | fluorescence, % of triamterene [9] -0.0025% [at 18.6 µM] | fluorescence, % of fluorescent control [10] -0.175% [at 18.6 µM] | fluorescence, % of fluorescein [11] 0.0635% [at 18.6 µM] | fluorescence, % of fluorescent control [12] -0.108% [at 18.6 µM] | activity change [13] 0.0185% [at 18.6 µM] | fluorescence, % of fluorescent control [14] 0.0451% [at 18.6 µM] | fluorescence, % of Rose Bengal [15] 0.0034% [at 18.6 µM] | fluorescence, % of fluorescent control [16] -0.0441% [at 18.6 µM] | fluorescence, % of fluorescein control [17] 0.0796% [at 18.6 µM] | fluorescence, % of fluorescent control [18] -0.0372% [at 18.6 µM] | Potency [19] | Potency [20]

CS(=O)(=O)c1ccc([C@@H](C[C@H]2CCC(=O)C2)C(=O)Nc2cnccn2)cc1Cl
inactive: Potency [1] | Potency [2] | Potency [3] | Potency [4] | outcome [5] | Potency [6] | outcome [7] | outcome [8] | Potency [9] | outcome [10] | outcome [11] | Potency [12] | outcome [13] | outcome [14] | outcome [15] | Potency [16] | outcome [17] | Potency [18] | Potency [19] | Potency [20]

CCCCCCOC(=O)CCCCC
inactive: Potency [1] | Potency [2] | Potency [3] | Potency [4] | outcome [5] | Potency [6] | outcome [7] | outcome [8] | Potency [9] | outcome [10] | outcome [11] | Potency [12] | outcome [13] | outcome [14] | outcome [15] | Potency [16] | outcome [17] | Potency [18] | Potency [19] | Potency [20]

COc1ccc(C2C(=O)c3ccccc3C2=O)cc1
inactive: Potency [1] | Potency [2] | Potency [3] | Potency [4] | outcome [5] | Potency [6] | outcome [7] | outcome [8] | Potency [9] | outcome [10] | outcome [11] | Potency [12] | outcome [13] | outcome [14] | outcome [15] | Potency [16] | outcome [17] | Potency [18] | Potency [19] | Potency [20]

CCCCCCCCCCCCCCCCCC(=O)OCC(CC)CCCC (stereo not given)
inactive: Potency [1] | Potency [2] | Potency [3] | Potency [4] | outcome [5] | Potency [6] | outcome [7] | outcome [8] | Potency [9] | outcome [10] | outcome [11] | Potency [12] | outcome [13] | outcome [14] | outcome [15] | Potency [16] | outcome [17] | Potency [18]

CC(C)c1ccc(C#N)cc1
inactive: Potency [1] | Potency [2] | Potency [3] | Potency [4] | outcome [5] | Potency [6] | outcome [7] | outcome [8] | Potency [9] | outcome [10] | outcome [11] | Potency [12] | outcome [13] | outcome [14] | outcome [15] | Potency [16] | outcome [17] | Potency [18] | Potency [19] | Potency [20]

— PubChem BioAssay (Tox21)
